Plk1 PBD FP: blocks phosphopeptide binding to human Plk1 polo box domain; P53350; Plk1 PBD phosphopeptide binding, fluorescence polarization; inhibition, %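 (tested at about 20 µM)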; 97,000 tested, 0.13% active; AID 693; in the data active means inhibition above about 34%, passing the limit was not always enough
Cav3 T inh: human Cav3.2 channel inhibition, primary screen | 100,000 tested, 4% active | Cav3.2-expressing cells, Fluo-4 calcium fluorescence FDSS; hits give low values | O95180 | B-score at 10 µM;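 active means single-dose well whose peak fluorescence ratio is a statistical outlier from its plate by either plate-standardised score or position-corrected B-score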
sdo1 growth: restores growth of sdo1-depleted yeast | 140,000 tested, 0.21% active | S. cerevisiae sdo1-depleted JHY4D growth rescue, OD600 30 h; hits give high values; pdr5 snq2 efflux-pump mutant strain | z-score at 10 µM | AID 817;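 active means z-score above 3 at both the 24 hr and the 30 hr optical density reads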;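 further: z-score against mean and SD of all compound wells on the same plate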
PLK1 kinase inh: PLK1 (human) kinase inhibition; 97,000 tested, 0.53% active; recombinant PLK1 kinase, TR-FRET peptide phosphorylation; inhibition, % at 10 µM; P53350;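 active means inhibition of 50% or more in the single-concentration screen; inactive means inhibition below 50%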;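 further: 0% = DMSO max control and 100% = H-89 dihydrochloride min control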
DAT uptake mod: human DAT dopamine uptake with cocaine, either direction | AID 449768 | Q01959 | B-score at 10 µM | 110,000 tested, 1.3% active | LLC-PK1 hDAT cells, [14C]-dopamine uptake with cocaine IC80; actives deviate in either direction;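 active means Z score or B-score, a plate-position-corrected score, falls beyond the plate's 99.7% confidence bounds, in either direction; inactive means both scores lie inside the 99.7% bounds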;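 further: scored against the spread of the other compound wells on the same plate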
Target sequence (Q01959 whole entry, looked up): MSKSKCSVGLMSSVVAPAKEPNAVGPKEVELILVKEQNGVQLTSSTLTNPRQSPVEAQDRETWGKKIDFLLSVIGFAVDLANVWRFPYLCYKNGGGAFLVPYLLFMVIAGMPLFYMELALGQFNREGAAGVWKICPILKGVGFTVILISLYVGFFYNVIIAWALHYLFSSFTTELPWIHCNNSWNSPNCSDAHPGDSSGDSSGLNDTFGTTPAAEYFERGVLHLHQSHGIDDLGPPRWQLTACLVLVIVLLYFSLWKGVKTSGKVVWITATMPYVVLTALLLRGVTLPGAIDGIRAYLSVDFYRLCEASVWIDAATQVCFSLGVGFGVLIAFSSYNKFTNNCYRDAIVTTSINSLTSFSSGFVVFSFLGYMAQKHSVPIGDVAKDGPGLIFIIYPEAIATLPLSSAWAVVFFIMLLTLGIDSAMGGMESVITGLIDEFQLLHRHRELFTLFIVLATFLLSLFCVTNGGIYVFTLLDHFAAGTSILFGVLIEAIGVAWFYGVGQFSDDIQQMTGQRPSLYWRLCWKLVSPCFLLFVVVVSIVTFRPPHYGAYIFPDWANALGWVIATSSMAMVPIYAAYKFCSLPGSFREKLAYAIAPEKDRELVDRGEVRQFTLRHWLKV
PTK2B oligo ant: Pyk2 (human) oligomerization antagonism; Q293 cells, Pyk2 FERM NanoBiT luminescence; hits give low values; Q14289; z-score (the deposit names both 25 µM and 10 µM); 99,000 tested, 0.83% active;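 active means Z-score of -3 or lower, scaled per plate to the spread of control and sample wells; inactive means z-score above -3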;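 further: negative z-score means lost luminescence so less FERM oligomerization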
Starred values were filed as active, the others as inactive. Hits are enriched below; roughly 4.7% of the tested compounds scored in any of these assays.

`CC(Oc1ccccc1)C(=O)N1CCC2(CC1)Oc1ccc(F)cc1C(=O)C21CC(c2ccccc2)=NO1` (stereo not given) gave Cav3 T inh -4* and DAT uptake mod -0.8.
`O=C(Nc1nnc(C(F)(F)F)s1)C1COc2ccccc2O1` (stereo not given) gave Plk1 PBD FP 15, Cav3 T inh -4.2*, sdo1 growth -0.41, PLK1 kinase inh -11, DAT uptake mod -2.1 and PTK2B oligo ant -0.89.
`Cc1ccc(C)c(NS(=O)(=O)c2ccc3c(c2)Cc2cc(S(=O)(=O)Nc4cc(C)ccc4C)ccc2-3)c1` gave sdo1 growth 0.6.
`O=C(NCc1ccncc1)C(F)(F)C(F)(F)C(=O)NCc1ccncc1` gave Plk1 PBD FP 11, Cav3 T inh -0.18, sdo1 growth 2.5, PLK1 kinase inh -15, DAT uptake mod -1.9 and PTK2B oligo ant 0.49.
For O=C(OCc1nnc(-c2ccccc2)o1)c1ccco1 the results were Plk1 PBD FP 14, Cav3 T inh 0.57, sdo1 growth 0.2, PLK1 kinase inh -17, DAT uptake mod 0.0028 and PTK2B oligo ant -0.06.
For C#C[C@]1(O)CC[C@H]2[C@@H]3CCc4cc(O)ccc4[C@H]3CC[C@@]21C the results were Cav3 T inh -1.5, sdo1 growth -1.8 and DAT uptake mod 0.056.
Cc1ccccc1Cn1c(C(=O)OC(C)C)cc2c1ccn2C was read as Plk1 PBD FP -10, Cav3 T inh -0.84, sdo1 growth -1.1, PLK1 kinase inh -6, DAT uptake mod 0.24 and PTK2B oligo ant 0.94.
COc1cccc(Oc2cnc(N)nc2-c2ccc(OC)cc2O)c1 was read as Plk1 PBD FP -44, Cav3 T inh -3.9, sdo1 growth -1.4, PLK1 kinase inh -4, DAT uptake mod 0.32 and PTK2B oligo ant -3.9*.
`CCN(CC)S(=O)(=O)c1ccc(N2CCOCC2)c(NC(=O)CCC2CCCCC2)c1` gave sdo1 growth -0.24.
Cc1ccc(C(=O)NCCN2C3=NC[C@H](Cc4ccc(O)cc4)N3C[C@H]2Cc2ccc(O)cc2)cc1Br was read as Cav3 T inh 1.3 and DAT uptake mod 0.43.
Screening CCOC(=O)CC(NS(=O)(=O)c1ccc(OC)c(C)c1)c1cccc([N+](=O)[O-])c1 (stereo not given) returned sdo1 growth -0.35.
O=C1OCc2cc(NS(=O)(=O)c3cccs3)ccc21 was read as Plk1 PBD FP 3, Cav3 T inh 0.3, sdo1 growth 0.75, PLK1 kinase inh -10, DAT uptake mod -1.3 and PTK2B oligo ant -0.53.
Cc1ccccc1OCC(=O)Nc1ccccc1N1CCCCC1 was read as Plk1 PBD FP -5, Cav3 T inh -1.5, sdo1 growth 0.32, PLK1 kinase inh -13, DAT uptake mod -1.1 and PTK2B oligo ant -1.2.
`Cc1ccccc1NC(=O)N(CCc1nc2ccccc2[nH]1)Cc1ccccc1` gave Plk1 PBD FP -9, Cav3 T inh -4*, sdo1 growth -0.28, PLK1 kinase inh -6, DAT uptake mod 1.1 and PTK2B oligo ant 0.07.
`CCN=c1scc(-c2ccc3c(c2)NC(=O)CO3)n1N=C1CCCC1` gave Plk1 PBD FP -11, Cav3 T inh -1.4, sdo1 growth 1.2, PLK1 kinase inh -7, DAT uptake mod 5.5* and PTK2B oligo ant 2.8.
CN(C)c1ccc(/C=C(\C#N)C(=O)Nc2nc3c(s2)CCN(Cc2ccccc2)C3)cc1 was read as Plk1 PBD FP -30, Cav3 T inh -4*, sdo1 growth -0.33, PLK1 kinase inh -23 and PTK2B oligo ant -1.3.
Cc1cccc2c1NC(=O)C2(c1ccc(O)cc1)c1ccc(O)cc1 was read as Plk1 PBD FP 10, Cav3 T inh -5.1*, sdo1 growth 0.12, PLK1 kinase inh -11, DAT uptake mod 1.5 and PTK2B oligo ant -0.07.
O=C(NCc1ccco1)C1CC(c2ccc(C(F)(F)F)cc2)=NO1 (stereo not given) was read as Cav3 T inh -1.1 and DAT uptake mod 0.091.
CC1(C)CC(=O)C(C=NCC2CCN(C(=O)Nc3ccc(Cl)c(Cl)c3)CC2)=C(O)C1 was read as Plk1 PBD FP -9, Cav3 T inh -3.3*, sdo1 growth 0.36, PLK1 kinase inh 2, DAT uptake mod -0.54 and PTK2B oligo ant 0.64.
COC(=O)c1ccccc1NC(=O)CSc1ccccc1 was read as sdo1 growth -0.77, DAT uptake mod -9* and PTK2B oligo ant -1.1.
Cc1ccc2[nH]c(=O)c(C(c3nnnn3CC3CCCO3)N3CCOCC3)cc2c1 (stereo not given) was read as Plk1 PBD FP 7, Cav3 T inh 0.31, sdo1 growth 0.64, PLK1 kinase inh -9, DAT uptake mod -0.097 and PTK2B oligo ant -0.01.
For COC(=O)N/N=C/c1cn(CC(C)COc2ccccc2)c2ccccc12 (stereo not given) the results were sdo1 growth -0.84 and PTK2B oligo ant -0.26.
For CCOC(=O)c1cccc(NC(=O)C2CCCN(S(=O)(=O)c3c(C)n[nH]c3C)C2)c1 (stereo not given) the results were Plk1 PBD FP -10, Cav3 T inh -0.062, sdo1 growth -0.49, PLK1 kinase inh 4, DAT uptake mod -0.28 and PTK2B oligo ant -0.06.
